A selection: hits, their analogues and other compounds. The true share with any hit is near 2.1%.
Abeta yeast res: A-beta toxicity reversal in yeast. yeast expressing A-beta42, growth rescue, OD600, 48 h; response scale: 0% DMSO, 100% iron-clioquinol control. Potency, µM (top dose mostly 46.1 µM), hits mostly activators. 0.063% of 410,000 active; note: nearly all actives have a fitted effect of over 55% in size
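Growth rescue measured by 600 nm absorbance after 48 h yeast culture at 30 C with compound. Values normalized between DMSO and an equimolar ferric chloride plus clioquinol control.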
aSyn yeast inh: rescues yeast growth from alpha-synuclein toxicity | AID 652106 | Potency, µM (highest dose often 46.1 µM), inactives show at the highest dose growth rescue (activation), actives largely listed as activators | 0.14% of 370,000 active | Yeast expressing alpha-synuclein, growth rescue, BacTiter-Glo, 24 h; note: % of control where 0% means no effect; nearly all actives have a fitted effect of over 65% in size
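Readout is rescue of growth in alpha-synuclein-expressing yeast, so inhibitors of toxicity appear as activators. Growth after 24 hr at 30 deg C in galactose medium is quantified by luminescence.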
TDP-43 yeast inh: TDP-43 toxicity inhibition in yeast; 1.8% of 410,000 active; Potency, µM (highest dose often 46.1 µM), for the others: top-dose growth rescue (activation), most hits filed as activators; TDP-43 expressing yeast growth rescue, BacTiter-Glo, 24 h; AID 652104; note: % of control where 0% means no effect; nearly all actives have a fitted effect of over 50% in size
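Yeast expressing TDP-43 (pregrown in raffinose, seeded at OD600=0.02 in galactose medium) exposed to compounds 24 hr at 30 deg C. Growth read by BacTiter-Glo luminescence; rescue of toxicity appears as increased signal.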
FUS yeast rescue: rescues growth of FUS-expressing yeast | S. cerevisiae FUS-expressing, growth rescue, OD600, 24 h | Potency, µM (titrated, usually from 76.6 µM), hits mostly activators | 0.24% of 390,000 active;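 note: plate controls were DMSO vehicle for no effect and reference control for full effect; nearly all actives have a fitted effect of over 55% in size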
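Cultures pregrown in 2.5% raffinose medium are shifted to minimal medium containing 2% galactose to express toxic FUS. Compounds are tested at several concentrations. After 24hr at 30C, growth is quantified at 600 nm absorbance.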
The depositor's hits bear a star; i = inactive; ? = inconclusive; nt = not tested or not shown; [ ] = dose if it differs, or a comment. Calls come from the whole dose curve; as a rule, active = well fitted curve in the direction sought with a large enough effect; inconclusive = small, poorly fitted or top-dose-only effect, or another doubt; inactive = no such curve, though single readings can be large; an effect the other way counts as inactive or inconclusive. Potency is the fitted concentration of half-maximal effect.

SMILES	Abeta yeast res	aSyn yeast inh	TDP-43 yeast inh	FUS yeast rescue
Nc1cc([N+](=O)[O-])ccc1Nc1ccccc1	i	8%	14µM*	i
O=C1/C(=C/c2ccncc2)SC(=S)N1C1CCS(=O)(=O)C1 (stereo unspecified)	i	0%	13µM*	i
O=c1[nH][nH]cc1C=NCc1cccnc1	i	1%	5%	i
COc1cccc(Nc2ccc3cc(S(=O)(=O)N4CCC(C)CC4)ccc3n2)c1	i	nt	13µM*	i
COc1ccc(S(=O)(=O)Oc2ccc3cccc(N)c3c2)cc1	?	?	16µM*	i
Cc1csc(SCc2nnc(-c3ccccc3Br)o2)n1	i	-1%	3%	i
COc1ccccc1-c1nnc2sc(COc3ccc(F)cc3)nn12	i	4%	11µM*	?
Cc1occc1C(=O)N1CCN(c2ccc([N+](=O)[O-])cc2)CC1	i	-1%	0%	i
COc1cccc(/C=C2\Oc3cc(OCC(=O)N4Cc5ccccc5C[C@H]4C(=O)O)ccc3C2=O)c1	i	7%	4%	28µM*
CC(C)c1ccc(Nc2nc(NCc3ccco3)nc(N3CCOCC3)n2)cc1	i	-19%	16µM*	i
Cc1cccc([C@@H]2[C@@H]3C(=O)N(Cc4ccccc4)C(=O)[C@@H]3[C@]3(Cc4ccccc4)C(=O)N(c4cccc(F)c4)C(=O)N23)c1	i	-2%	-8%	i
CCCCOc1cccc(C(=O)NC(=S)Nc2cccnc2)c1	i	-1%	25µM*	nt
CCOC(=O)Cn1cc(C(=O)c2ccco2)c2ccccc21	i	-3%	18µM*	i
Cc1cc(NC(=O)COC(=O)c2c(C)nn(-c3ccccc3)c2C)no1	i	0%	?	i
O=C(CSC1=NNC(c2ccccn2)S1)Nc1ccccc1 (stereo unspecified)	?	21%	13µM*	i
CCc1nc2ccccc2c(C(=O)OC2CCOC2=O)c1C (stereo unspecified)	i	7%	21%	i
COc1ccc(-c2cc(C(=O)Nc3ccc(NC(C)=O)cc3)[nH]n2)c(C)c1	i	2%	17%	i
COc1cc(C(=O)NCCSc2c(C)[nH]c3ccccc23)cc(OC)c1OC	i	nt	23%	i
CCc1cccc(C)c1NS(=O)(=O)c1ccc2c(c1)CC(C)N2C(=O)C1CC1 (stereo unspecified)	i	nt	-2%	i
CC(C)CN(CC(C)C)c1nc(-c2ccc(Cl)cc2)nc2ccccc12	i	-2%	35µM*	i
CCSc1nnc(NC(=O)C2Cc3ccccc3CN2S(=O)(=O)CC)s1 (stereo unspecified)	i	3%	3%	3.5µM*
COC(=O)N1CCCc2cc(S(=O)(=O)NCc3ccccc3)ccc21	i	18µM*	13%	i
Cc1c(Cl)cccc1NC(=O)N1CCOc2ccccc21	i	nt	13µM*	i
Cc1cc2nc(-c3ccco3)c(Cc3cccc(Cl)c3)n2c(C)c1Br	i	2%	13µM*	i
O=C(Cc1ccccc1)Nc1nc2ccccc2s1	7.1µM*	17%	?	i
SMILES	Abeta yeast res	aSyn yeast inh	TDP-43 yeast inh	FUS yeast rescue
Cc1ccc(-c2cc(C(=O)OC3CCOC3=O)c3ccccc3n2)c(C)c1 (stereo unspecified)	i	-10%	18µM*	i
Cc1ccc(CNC(=O)c2sc3nc(-c4ccc(F)cc4)ccc3c2N)cc1	i	nt	8%	25µM*
O=C(NC(=S)Nc1ccccc1N1CCCCC1)c1cccs1	i	-12%	?	i
Cc1ccccc1CNC(=O)Cn1cnc(S(=O)(=O)N2CCCC2)c1	i	2%	-12%	i
CCOC(=O)c1ccc(N/C=C/C(=O)c2ccccc2)cc1	i	2%	-10%	i
CCCC1(C)C(C#N)C(=O)NC(=O)C1C#N (stereo unspecified)	i	5%	-5%	i
c1ccc(-c2nnc(CSc3ccc4c(c3)OCCO4)o2)cc1	i	7%	13µM*	i
COc1ccc(CC(=O)c2ccc(O)cc2O)cc1	i	-4%	13µM*	i
Cc1ccc2nc(N3CCC(C(=O)O)CC3)nc(-c3ccccc3)c2c1	i	12%	22µM*	i
COc1ccc(/C=C/c2noc(-c3ccccc3O)n2)cc1	i	0%	-4%	i
O=C(Nc1ccncc1)Nc1ccc(Br)cc1Cl	i	-2%	-3%	i
CC(=O)Nc1ccccc1	i	-2%	20%	i
Cc1ccc([N+](=O)[O-])cc1S(=O)(=O)N1CCC(C)CC1	i	13%	16µM*	i
CC(C)CC(=O)Nc1ccc(N2CCN(C(=O)c3cccs3)CC2)cc1	i	0%	-22%	i
COc1ccccc1NC(=S)NCCSc1ccc(Cl)cc1	i	-8%	0%	nt
COC(=O)c1ccc(-n2c(C)cc(C(=O)CCl)c2C)cc1	i	-23%	?	i
CCOC(=O)[C@]12CCCC=C1N(CCC1=CCCCC1)C(=O)[C@H](CC(=O)NCc1ccccc1)C2	?	3%	22µM*	?
COCCNC(=O)Cc1c(C)c2cc3c(cc2oc1=O)OC(C)(C)CC3	i	-13%	-2%	i
CC(OC(=O)Cc1cccc(C(F)(F)F)c1)C(=O)Nc1ccc(Cl)cn1 (stereo unspecified)	5µM*	2%	?	i
COc1cccc(-c2cnc3c(NC(C)=O)cc(-c4ccccc4OC)cn23)c1	i	6%	20µM*	i
O=C(Nc1ccccc1)c1cccc2c(-c3cccnc3)coc12	i	0%	14µM*	i
CCCCC(=O)N1C(C)CCC1C (stereo unspecified)	i	3%	20%	i
O=C(CN1CCCC1)Nc1cc(F)ccc1F	i	-3%	12%	i
C=CCN(C(=O)C1CSC2(C)CCC(=O)N12)c1nc(-c2ccccc2)cs1 (stereo unspecified)	i	-1%	13%	i

Assay outcomes from PubChem BioAssay.
